Experimental data: PubChem BioAssay (NCATS)
Inconclusive results are not listed. A number with no mark means an inactive call. Calls come from the whole dose curve; as a rule, active = well fitted curve in the direction sought with a large enough effect; inconclusive = small, poorly fitted or top-dose-only effect, or another doubt; inactive = no such curve, though single readings can be large or run the other way.

Assay: qHTS Assay for Identifying Gametocytocidal Compounds (AID 743244);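 note: actives lower the fluorescent signal which means gametocytes are killed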
Conditions: P. falciparum 3D7 stage III-V gametocytes, alamarBlue, 72 h; max response: hits give low values
In short: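 Stage III–V gametocytes of P. falciparum 3D7 were seeded at 20,000 cells/well onto pre-dispensed compounds. After 72 h, 37 °C, 5% CO2, alamarBlue was added for another 24 h.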
% is set by controls: 0 for no effect and ±100 for the full control effect.

First: COc1nccnc1NS(=O)(=O)c1ccc(N)cc1
Second: COc1ccc(NS(=O)(=O)c2ccc(N)cc2)nn1
The max response of the first is lower: -9.73% for the first, 10.4% for the second.

Going from `NS(=O)(=O)c1ccc(C(=O)O)cc1` to `NS(=O)(=O)c1ccc(NC(=O)CCC(=O)O)cc1`, the max response falls from 4.63% to -3.82%.

First: CC(=O)N[C@@H](CC(C)C)C(=O)O
Second: CC(C)C[C@@H](N)C(=O)O
The max response of the first is lower: -15.3% for the first, -9.37% for the second.

First: O=C(O)CNC(=O)c1ccccc1I
Second: O=C(O)c1ccccc1OP(=O)(O)O
The max response of the first is higher: -0.623% for the first, -5.84% for the second.

Compared with `O=C(O)c1ccccc1C(=O)Nc1ccc(S(=O)(=O)Nc2nccs2)cc1`, `Cc1onc(-c2ccccc2)c1-c1ccc(S(N)(=O)=O)cc1` is lower in max response: 31% for the first, 7.78% for the second.

Going from `CCOC(N)=O` to `CCCNC(C)C(=O)Nc1c(C)csc1C(=O)OC` (configuration not stated), the max response rises from -2.14% to 7.96%.

Going from `CCCCCCCCCCOc1cc2c(=O)c(C(=O)OCC)c[nH]c2cc1OCC` to `CCCCCCCCCCCCCCCCC(C(=O)O)C(O)(CC(=O)O)C(=O)O` (configuration not stated), the max response rises from -3.15% to 6.09%.

Compared with `COc1ccc(C(=O)NCc2ccc(OCCN(C)C)cc2)cc1OC`, `COc1ccccc1OCC(O)CO` (configuration not stated) is higher in max response: 7.72% for the first, 10.4% for the second.

First: C/C(=C(\CCO)SS/C(CCO)=C(\C)N(C=O)Cc1cnc(C)nc1N)N(C=O)Cc1cnc(C)nc1N
Second: Cc1c(C)c2c(c(C)c1OC(=O)c1cccnc1)CC[C@@](C)(CCC[C@H](C)CCC[C@H](C)CCCC(C)C)O2
The max response of the first is lower: -3.83% for the first, 6.89% for the second.

Compared with `CNCc1ccccc1`, `O=C(O)c1cc(=O)c2ccccc2o1` is higher in max response: 8.64% for the first, 42.7% for the second.

First: CC(=O)N(CC(O)CN(C(C)=O)c1c(I)c(C(=O)NCC(O)CO)c(I)c(C(=O)NCC(O)CO)c1I)c1c(I)c(C(=O)NCC(O)CO)c(I)c(C(=O)NCC(O)CO)c1I (configuration not stated)
Second: CC(=O)OC[C@H]1O[C@@](COC(C)=O)(O[C@H]2O[C@H](COC(C)=O)[C@@H](OC(C)=O)[C@H](OC(C)=O)[C@H]2OC(C)=O)[C@@H](OC(C)=O)[C@@H]1OC(C)=O
The max response of the first is higher: -5.28% for the first, -6.87% for the second.

First: Cc1cccc(C(=O)O)c1O
Second: N[C@@H](Cc1ccc(O)cc1)C(=O)O
The max response of the first is higher: 2.78% for the first, 0.124% for the second.

First: C[C@@H](c1ncncc1F)C(O)(Cn1cncn1)c1ccc(F)cc1F (some centres not stated)
Second: Cn1cc(C(=O)[C@@H]2CCc3nc[nH]c3C2)c2ccccc21
The max response of the first is higher: 4.12% for the first, -8.94% for the second.

Compared with `Cc1ccccc1N=Nc1ccc(N=Nc2c(O)ccc3ccccc23)c(C)c1`, `Nc1ccc(C(=O)Oc2ccccc2)c(O)c1` is lower in max response: 7.02% for the first, -7.01% for the second.

Compared with `O=C(O)COC(=O)Cc1ccccc1Nc1c(Cl)cccc1Cl`, `CCN(CC)CCOC(=O)C(c1ccccc1)c1ccccc1` is lower in max response: 5.55% for the first, -5.96% for the second.

Compared with `c1ccc2[nH]ccc2c1`, `C=CCOc1ccccc1OCC(O)CNC(C)C` (configuration not stated) is higher in max response: -5.55% for the first, 5.69% for the second.

Going from `CC(=O)[C@@]1(O)CC[C@H]2[C@@H]3C[C@H](C)C4=CC(=O)C=C[C@]4(C)[C@@]3(F)[C@@H](O)C[C@@]21C` to `CC[C@]12CCCN3CCc4c(n(c5ccccc45)[C@@](O)(C(=O)OC)C1)[C@@H]32`, the max response rises from -2.09% to 13.2%.

Going from `CC(C)CCCC(C)CCCC(C)CCCCC(C)CCCC(C)CCCC(C)C` (configuration not stated) to `CC(O)CCCCn1c(=O)c2c(ncn2C)n(C)c1=O` (configuration not stated), the max response falls from 5.26% to -9.87%.

`Cc1ccc(S(=O)(=O)NC(=O)NC2CCCCCCC2)cc1` gave a max response of 5.01%.
